Test results published in PubChem BioAssay AID1159580 (chemical genetic matrix, 2015).
Screen size: about 5,500 compounds; about 2,000 (36%) were called active. Another 18% or so got no clear call; they are omitted. The list shows a part of the results. Unmarked numbers belong to inactive results. No stated cut-off is given here; in the data, active means normalized growth mostly below about 0.91 (no sharp cut-off); inconclusive means no clear call, values can overlap the other calls; inactive means mostly above about 0.92.

Test: chemical genetic growth profiling, strain panel (AID 1159580);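 further: tested at 20 µM; growth read once vehicle control cultures reached saturation at 30 °C; 1 = growth at the plate median or of vehicle wells; lower values mean less growth of the strain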
Conditions: growth OD

## CC1[C@H](C)OC(=O)CC(O)CC(O)CC(O)CCC(O)C(O)C[C@]2(O)CC(O)C(C(=O)O)C(CC(OC3O[C@H](C)[C@@H](O)[C@H](N)[C@@H]3O)/C=C/C=C/C=C/C=C/CC/C=C/C=C/[C@H](C)[C@H]1O)O2 (stereo partly specified)
S. cerevisiae deletion strains, locus YNL071W, strain lat1, active compounds read low
  normalized growth: 0.885 (active)
S. cerevisiae deletion strains, locus YNL128W, strain TEP1, active compounds read low
  normalized growth: 0.0617 (active)
S. cerevisiae deletion strains, locus YNL153C, strain GIM3, active compounds read low
  normalized growth: 0.0492 (active)
S. cerevisiae deletion strains, locus YNL183C, strain NPR1, active compounds read low
  normalized growth: 0.00104 (active)
S. cerevisiae deletion strains, locus YNL209W, strain ssb2, active compounds read low
  normalized growth: 0.816 (active)
S. cerevisiae deletion strains, locus YNL233W, strain BNI4, active compounds read low
  normalized growth: 0.135 (active)
S. cerevisiae deletion strains, locus YNL248C, strain rpa49, active compounds read low
  normalized growth: 0.104 (active)
S. cerevisiae deletion strains, locus YNL250W, strain rad50, active compounds read low
  normalized growth: 0.0643 (active)
S. cerevisiae deletion strains, locus YNL271C, strain bni1, active compounds read low
  normalized growth: 0.0657 (active)
S. cerevisiae deletion strains, locus YNL298W, strain CLA4, active compounds read low
  normalized growth: 0.0613 (active)
S. cerevisiae deletion strains, locus YNL307C, strain MCK1, active compounds read low
  normalized growth: 0.0855 (active)
S. cerevisiae deletion strains, locus YNL322C, strain KRE1 (second series), active compounds read low
  normalized growth: 0.695 (active)
S. cerevisiae deletion strains, locus YNL322C, strain KRE1, active compounds read low
  normalized growth: 0.0469 (active)
S. cerevisiae deletion strains, locus YNR049C, strain mso1, active compounds read low
  normalized growth: 0.951
S. cerevisiae deletion strains, locus YNR052C, strain pop2, active compounds read low
  normalized growth: 0.0638 (active)
S. cerevisiae deletion strains, locus YOL006C, strain TOP1, active compounds read low
  normalized growth: 0.276 (active)
S. cerevisiae deletion strains, locus YOL012C, strain htz1
  normalized growth: 0.206
S. cerevisiae deletion strains, locus YOL147C, strain pex11, active compounds read low
  normalized growth: 0.111 (active)
S. cerevisiae deletion strains, locus YOR001W, strain rrp6, active compounds read low
  normalized growth: 0.102 (active)
S. cerevisiae deletion strains, locus YOR061W, strain CKA2, active compounds read low
  normalized growth: 0.41 (active)
S. cerevisiae deletion strains, locus YOR069W, strain VPS5, active compounds read low
  normalized growth: 0.156 (active)
S. cerevisiae deletion strains, locus YOR070C, strain gyp1, active compounds read low
  normalized growth: 0.95
S. cerevisiae deletion strains, locus YOR080W, strain dia2, active compounds read low
  normalized growth: 0.826 (active)
S. cerevisiae deletion strains, locus YOR083W, strain WHI5, active compounds read low
  normalized growth: 0.798 (active)
S. cerevisiae deletion strains, locus YOR106W, strain vam3, active compounds read low
  normalized growth: 0.284 (active)
S. cerevisiae deletion strains, locus YOR136W, strain idh2, active compounds read low
  normalized growth: 0.221 (active)
S. cerevisiae deletion strains, locus YOR144C, strain elg1, active compounds read low
  normalized growth: 0.123 (active)
S. cerevisiae deletion strains, locus YOR184W, strain ser1, active compounds read low
  normalized growth: 0.0785 (active)
S. cerevisiae deletion strains, locus YOR231W, strain MKK1, active compounds read low
  normalized growth: 0.105 (active)
S. cerevisiae deletion strains, locus YOR265W, strain rbl2, active compounds read low
  normalized growth: 0.887 (active)
S. cerevisiae deletion strains, locus YOR270C, strain vph1, active compounds read low
  normalized growth: 0.837
S. cerevisiae deletion strains, locus YOR290C, strain snf2, active compounds read low
  normalized growth: 1.01
S. cerevisiae deletion strains, locus YOR316C, strain cot1, active compounds read low
  normalized growth: 0.236 (active)
S. cerevisiae deletion strains, locus YPL051W, strain arl3, active compounds read low
  normalized growth: 0.885 (active)
S. cerevisiae deletion strains, locus YPL055C, strain LGE1, active compounds read low
  normalized growth: 0.0909 (active)
S. cerevisiae deletion strains, locus YPL078C, strain atp4, active compounds read low
  normalized growth: 0.757 (active)
S. cerevisiae deletion strains, locus YPL106C, strain sse1, active compounds read low
  normalized growth: 0.229 (active)
S. cerevisiae deletion strains, locus YPL240C, strain hsp82, active compounds read low
  normalized growth: 0.943
S. cerevisiae deletion strains, locus YPL241C, strain CIN2, active compounds read low
  normalized growth: 0.182 (active)
S. cerevisiae deletion strains, locus YPL256C, strain CLN2, active compounds read low
  normalized growth: 0.116 (active)
S. cerevisiae deletion strains, locus YPR119W, strain clb2, active compounds read low
  normalized growth: 0.271 (active)
S. cerevisiae deletion strains, locus YPR141C, strain kar3, active compounds read low
  normalized growth: 0.0655 (active)
S. cerevisiae deletion strains, locus YPR163C, strain tif3, active compounds read low
  normalized growth: 0.152 (active)
S. cerevisiae deletion strains, locus YPR167C, strain met16, active compounds read low
  normalized growth: 0.0932 (active)
S. cerevisiae deletion strains, strain wtn01, active compounds read low
  normalized growth: 0.0877 (active)
S. cerevisiae strains, strain wild type, active compounds read low
  normalized growth: 0.0547 (active)
